The record followed here is PubChem BioAssay (NCATS).

Inconclusive results are not listed. Values without a mark were called inactive. Active and inactive are the calls of the source. Calls come from the whole dose curve; as a rule, active = well fitted inhibition curve with a large enough effect; inconclusive = small, poorly fitted or top-dose-only effect; inactive = flat fitted curve, though single readings scatter.
Potency is the fitted concentration of half-maximal effect.

The first experiment deals with CP329. The experiment is described as follows: qHTS profiling for inhibitors of Plasmodium falciparum proliferation (AID 504749).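 For activity, negative = inhibition: 0% = DMSO vehicle and full inhibition = artemisinin control.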 Note: nearly all actives have a fitted effect of over 60% in size. The settings on record: P. falciparum in erythrocytes, SYBR Green DNA, 72 h; series mostly up to 28.7 µM; activity, negative = inhibition: at the top concentration. The method, boiled down: (§1)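 SYBR Green fluorescence (ex 485 nm, em 535 nm) reports parasite DNA after 72 h compound exposure of infected red cells at 0.3% parasitemia, 2.5% hematocrit; signal normalized to 0.29 uM artemisinin and vehicle wells.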
In general terms: Quantitative high-throughput screening tests each substance at several concentrations.
As to `CC(C)C(=O)Nc1ccc([N+](=O)[O-])c(C(F)(F)F)c1`, the “activity, negative = inhibition” value was -0.752%. As to `NC(=O)NO`, the “activity, negative = inhibition” value was -6.62%. As for `CCOC(=O)C(C)(C)Oc1ccc(Cl)cc1`, the “activity, negative = inhibition” value is 6.19%.

As to `CC(CCc1ccc(O)cc1)NCCc1ccc(O)c(O)c1` (stereo unspecified), the “activity, negative = inhibition” value was -0.395%. As to `Cc1cn([C@H]2C[C@H](N=[N+]=[N-])[C@@H](CO)O2)c(=O)[nH]c1=O`, the “activity, negative = inhibition” value was 0.881%.

As for `Cc1cc(C(C)(C)C)c(O)c(C)c1CC1=NCCN1`, the “activity, negative = inhibition” value is 6.83%. Same read-out and setting: the same measure for `NS(=O)(=O)c1cc2c(cc1Cl)NCNS2(=O)=O`: 4.75%; for `CCOC(=O)c1ncn2c1CN(C)C(=O)c1cc(F)ccc1-2`: 11.4%. On the same count and under the same terms, the same measure for `COC(=O)Nc1nc2ccc(C(=O)c3cccs3)cc2[nH]1`: -5.72%; for `Clc1ccc2nsnc2c1NC1=NCCN1`: 3.71%. For `Cn1c(=O)c2c(ncn2C)n(C)c1=O`, the “activity, negative = inhibition” value is 1.09%.

As to `CC(C)Cc1ccc(C(C)C(=O)O)cc1` (stereo unspecified), the “activity, negative = inhibition” value was -0.596%.

As for `Cn1cnc2c1c(=O)[nH]c(=O)n2C`, the “activity, negative = inhibition” value was -2.75%.

Consider `Cn1c(=O)c2[nH]cnc2n(C)c1=O`, for which the “activity, negative = inhibition” value was 5%. As to `NCCCCCC(=O)O`, the “activity, negative = inhibition” value is 1.22% [at 12.8 µM]. Turning to `CC(C)(Oc1ccc(C2CC2(Cl)Cl)cc1)C(=O)O` (stereo unspecified), the “activity, negative = inhibition” value was 1.19%. Consider `CN1C(C(=O)Nc2ccccn2)=C(O)c2ccccc2S1(=O)=O`, for which the “activity, negative = inhibition” value was 3.42% [at 12.8 µM]. For `N[C@@H](Cc1c[nH]c2ccc(O)cc12)C(=O)O`, the “activity, negative = inhibition” value is 5.81%.

For the molecule `COc1cc2c(c(OC)c1OC)-c1ccc(OC)c(=O)cc1[C@@H](NC(C)=O)CC2`, the “activity, negative = inhibition” value is 0.0689%. In the case of `Cc1cc(C(C)(C)C)cc(C)c1CC1=NCCN1`, the “activity, negative = inhibition” value is -13.2% [at 12.8 µM]. Take `Cc1cnc(C(=O)NCCc2ccc(S(=O)(=O)NC(=O)NC3CCCCC3)cc2)cn1`: the “activity, negative = inhibition” value is -10.8%. On to `CN1CCN2c3ccccc3Cc3ccccc3C2C1` (stereo unspecified), for which the “activity, negative = inhibition” value was 5.17%. Regarding `Nc1nnc(-c2cccc(Cl)c2Cl)c(N)n1`, the “activity, negative = inhibition” value is -16.4%.

In the case of `CC[N+](CC)(CC)CCOc1cccc(OCC[N+](CC)(CC)CC)c1OCC[N+](CC)(CC)CC`, the “activity, negative = inhibition” value was -2.87%.

Take `Cc1ccc(C(=O)Nc2ccc(S(=O)(=O)O)c3cc(S(=O)(=O)O)cc(S(=O)(=O)O)c23)cc1NC(=O)c1cccc(NC(=O)Nc2cccc(C(=O)Nc3cc(C(=O)Nc4ccc(S(=O)(=O)O)c5cc(S(=O)(=O)O)cc(S(=O)(=O)O)c45)ccc3C)c2)c1`: the “activity, negative = inhibition” value was -11.2%. In the case of `CS(=O)(=O)Nc1ccc([N+](=O)[O-])cc1Oc1ccccc1`, the “activity, negative = inhibition” value was 5.81% [at 12.8 µM]. The same measure, in the same setting: under `CC(=O)OCC(CCn1cnc2cnc(N)nc21)COC(C)=O` stands -2.41%; under `C[C@](N)(Cc1ccc(O)c(O)c1)C(=O)O`, 1.99%. Take `COc1ccccc1OCC(O)CN1CCN(CC(=O)Nc2c(C)cccc2C)CC1` (stereo unspecified): the “activity, negative = inhibition” value is 6.1%.

Regarding `Cc1cn([C@H]2C=C[C@@H](CO)O2)c(=O)[nH]c1=O`, the “activity, negative = inhibition” value is -0.275%. For the molecule `Clc1ccccc1C(c1ccccc1)(c1ccccc1)n1ccnc1`, the Potency was 2.87 µM (active).

Regarding `CC(C)(C)C(=O)Oc1ccc(S(=O)(=O)Nc2ccccc2C(=O)NCC(=O)O)cc1`, the “activity, negative = inhibition” value is 3.81%. For the molecule `NC(=O)OCC(COC(N)=O)c1ccccc1`, the “activity, negative = inhibition” value is 9.67%. Still for that read-out and setting: under `COc1ccccc1N1CCN(CC(O)COc2cccc3ccccc23)CC1` (stereo unspecified) stands -0.392%; under `O=c1c(-c2ccc(O)cc2)coc2cc(O)cc(O)c12`, -2.88%. On to `CCCNCC(O)COc1ccccc1C(=O)CCc1ccccc1` (stereo unspecified), for which the Potency is 6.75 µM (active). `NCCc1cnc[nH]1`: the “activity, negative = inhibition” value is 1.3%. Turning to `CN(C)c1nc(N(C)C)nc(N(C)C)n1`, the “activity, negative = inhibition” value was 5.25% [at 12.8 µM]. Consider `CC(C)NCC(O)c1ccc(O)c(O)c1` (stereo unspecified), for which the “activity, negative = inhibition” value was 10.6%.

The test system of another experiment is CP335. Described as above. The settings on record: P. falciparum in erythrocytes, SYBR Green DNA, 72 h; series mostly up to 28.7 µM; activity, negative = inhibition: at the top concentration. The gist of the method:
as §1
`CC(C)C(=O)Nc1ccc([N+](=O)[O-])c(C(F)(F)F)c1`: the “activity, negative = inhibition” value is -1.49%. As to `NC(=O)NO`, the “activity, negative = inhibition” value is 1.1%.

For `CCOC(=O)C(C)(C)Oc1ccc(Cl)cc1`, the “activity, negative = inhibition” value is 2.47%. With `CC(CCc1ccc(O)cc1)NCCc1ccc(O)c(O)c1` (stereo unspecified), the “activity, negative = inhibition” value is 18.7%. In the case of `Cc1cn([C@H]2C[C@H](N=[N+]=[N-])[C@@H](CO)O2)c(=O)[nH]c1=O`, the “activity, negative = inhibition” value is 3.56%. Turning to `Cc1cc(C(C)(C)C)c(O)c(C)c1CC1=NCCN1`, the “activity, negative = inhibition” value is 0.0006%. Still for that read-out and setting: the same measure for `NS(=O)(=O)c1cc2c(cc1Cl)NCNS2(=O)=O`: -1.07%; for `CCOC(=O)c1ncn2c1CN(C)C(=O)c1cc(F)ccc1-2`: 3.74%; for `COC(=O)Nc1nc2ccc(C(=O)c3cccs3)cc2[nH]1`: -2.74%. In the case of `Clc1ccc2nsnc2c1NC1=NCCN1`, the “activity, negative = inhibition” value is 5.16%. Consider `Cn1c(=O)c2c(ncn2C)n(C)c1=O`, for which the “activity, negative = inhibition” value is 8.08%.

`CC(C)Cc1ccc(C(C)C(=O)O)cc1` (stereo unspecified): the “activity, negative = inhibition” value is 8.63%. Take `Cn1cnc2c1c(=O)[nH]c(=O)n2C`: the “activity, negative = inhibition” value was 6.64%. For the molecule `Cn1c(=O)c2[nH]cnc2n(C)c1=O`, the “activity, negative = inhibition” value was -2.3%.

For the molecule `NCCCCCC(=O)O`, the “activity, negative = inhibition” value was 0.326% [at 12.8 µM]. Take `CC(C)(Oc1ccc(C2CC2(Cl)Cl)cc1)C(=O)O` (stereo unspecified): the “activity, negative = inhibition” value was 6.09%. In the case of `CN1C(C(=O)Nc2ccccn2)=C(O)c2ccccc2S1(=O)=O`, the “activity, negative = inhibition” value was 0.0097% [at 12.8 µM]. `N[C@@H](Cc1c[nH]c2ccc(O)cc12)C(=O)O`: the “activity, negative = inhibition” value is 4.74%.

Turning to `Cc1cc(C(C)(C)C)cc(C)c1CC1=NCCN1`, the “activity, negative = inhibition” value is -14.2% [at 12.8 µM]. Same read-out and setting: the same measure for `Cc1cnc(C(=O)NCCc2ccc(S(=O)(=O)NC(=O)NC3CCCCC3)cc2)cn1`: 4.6%. As for `CN1CCN2c3ccccc3Cc3ccccc3C2C1` (stereo unspecified), the “activity, negative = inhibition” value was 0.705%.

As to `Nc1nnc(-c2cccc(Cl)c2Cl)c(N)n1`, the “activity, negative = inhibition” value is 2.7%. Consider `CC[N+](CC)(CC)CCOc1cccc(OCC[N+](CC)(CC)CC)c1OCC[N+](CC)(CC)CC`, for which the “activity, negative = inhibition” value is 2.15%. For the molecule `Cc1ccc(C(=O)Nc2ccc(S(=O)(=O)O)c3cc(S(=O)(=O)O)cc(S(=O)(=O)O)c23)cc1NC(=O)c1cccc(NC(=O)Nc2cccc(C(=O)Nc3cc(C(=O)Nc4ccc(S(=O)(=O)O)c5cc(S(=O)(=O)O)cc(S(=O)(=O)O)c45)ccc3C)c2)c1`, the “activity, negative = inhibition” value was 7.23%. As for `CS(=O)(=O)Nc1ccc([N+](=O)[O-])cc1Oc1ccccc1`, the “activity, negative = inhibition” value was 6.93% [at 12.8 µM]. On to `CC(=O)OCC(CCn1cnc2cnc(N)nc21)COC(C)=O`, for which the “activity, negative = inhibition” value was 3.27%. The same measure, in the same setting: under `C[C@](N)(Cc1ccc(O)c(O)c1)C(=O)O` stands 2.08%; under `COc1ccccc1OCC(O)CN1CCN(CC(=O)Nc2c(C)cccc2C)CC1` (stereo unspecified), 6.34%. Regarding `Cc1cn([C@H]2C=C[C@@H](CO)O2)c(=O)[nH]c1=O`, the “activity, negative = inhibition” value is 1.29%.

Consider `Clc1ccccc1C(c1ccccc1)(c1ccccc1)n1ccnc1`, for which the Potency is 1.28 µM (active). As to `CC(C)(C)C(=O)Oc1ccc(S(=O)(=O)Nc2ccccc2C(=O)NCC(=O)O)cc1`, the “activity, negative = inhibition” value was 3.2%. For the molecule `COc1ccccc1N1CCN(CC(O)COc2cccc3ccccc23)CC1` (stereo unspecified), the “activity, negative = inhibition” value was 2.8%.

Take `O=c1c(-c2ccc(O)cc2)coc2cc(O)cc(O)c12`: the “activity, negative = inhibition” value is 5.21%. Consider `CCCNCC(O)COc1ccccc1C(=O)CCc1ccccc1` (stereo unspecified), for which the Potency was 3.01 µM (active). As to `NCCc1cnc[nH]1`, the “activity, negative = inhibition” value was 6.98%.

Regarding `CN(C)c1nc(N(C)C)nc(N(C)C)n1`, the “activity, negative = inhibition” value is 3.72% [at 12.8 µM]. Turning to `CC(C)NCC(O)c1ccc(O)c(O)c1` (stereo unspecified), the “activity, negative = inhibition” value is 0.911%.
